Test results published in PubChem BioAssay.
For part of these data: Measured potencies and affinities stand elsewhere. Active and inactive are the calls of the source.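 The calls were made as follows, unless noted: active = earlier screen potentiator hit that boosts the TRPC4 ion channel at some dose, with a dose response; inactive = no potentiation, no dose response, or not a prior hit.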

Experiments:
[1] = tested on: TRPC4 beta (transient receptor potential cation channel C4), mouse; assay: activators of mouse TRPC4 channel, confirmation, cell-based, Fluo4 calcium, HEK293 TRPC4beta/mu-opioid, duplicates, 10 µM (AID 2426;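 active = fluorescence ratio normalized to control raised more than 50% in primary screen plus both repeat runs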;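 also: percent rise of integrated ratio over buffer wells lacking compound which define 0%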); conditions: Fluo4 calcium fluorescence, at 10 µM; stronger effect = higher value
[2] = tested on: transient receptor potential cation channel C4 beta (TRPC4), mouse; assay: activators of mouse TRPC4 channel, confirmation, cell-based, second round, Fluo4, HEK293 TRPC4beta/mu-opioid, 1 µM (AID 2461;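 active = primary screen active and over 50% activation in each of two duplicate runs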;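 as to activation: 0% = wells without test compound as baseline of integrated fluorescence ratio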); conditions: Fluo4 calcium fluorescence, at 1 µM; stronger effect = higher value
[3] = tested on: TRPC4 (transient receptor potential cation channel C4 beta), mouse; assay: positive allosteric modulators of mouse TRPC4, confirmation, cell-based, second round, Fluo-4, HEK293 TRPC4beta/mu-opioid, 1 µM (AID 2554;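 active = primary screen hit whose fluorescence ratio, in both repeats, exceeds the weak agonist control mean by 3 SD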); conditions: DAMGO EC20, Fluo-4 calcium flux, at 1 µM; stronger effect = higher value
[4] = tested on: TRPC4 beta (transient receptor potential cation channel C4), mouse; assay: positive allosteric modulators of mouse TRPC4, confirmation, cell-based, Fluo-4, HEK293 TRPC4beta/mu-opioid (AID 2555;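 active = primary screen hit whose calcium fluorescence ratio, in both repeats, exceeds the weak agonist control mean by 3 SD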); conditions: DAMGO EC20, Fluo-4 calcium flux, at 10 µM; stronger effect = higher value
[5] = biological target: Short transient receptor potential channel 4 (Mus musculus) (UniProt Q9QUQ5); assay: inhibitors of mouse TRPC4 channel, confirmation, cell-based, Fluo4, HEK293 TRPC4beta/mu-opioid (AID 2636;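 active = calcium signal cut by more than 3 SD below the full-agonist control yet still positive, in both repeats and the earlier primary screen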); conditions: DAMGO, Fluo4 calcium flux, at 10 µM; stronger effect = higher value
[6] = biological target: Short transient receptor potential channel 4 (Mus musculus) (UniProt Q9QUQ5); assay: inhibitors of mouse TRPC4 channel, confirmation, cell-based, second round, Fluo4, HEK293 TRPC4beta/mu-opioid, 1 µM (AID 2637;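 active = calcium signal ratio cut to more than 3 SD under the fully stimulated control mean yet still positive, in both repeats and the primary screen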); conditions: Fluo4 calcium flux, DAMGO, at 1 µM; stronger effect = higher value
[7] = biological target: Short transient receptor potential channel 4 (Mus musculus) (UniProt Q9QUQ5); assay: TRPC4 positive allosteric modulators, dose response, cell-based, HEK293 TRPC4/mu-opioid, Fluo-4 calcium, EC20 DAMGO (AID 434941);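 also: calcium entry triggered by an EC20 dose of DAMGO at the co-expressed mu-opioid receptor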
[8] = biological target: Short transient receptor potential channel 4 (Mus musculus) (UniProt Q9QUQ5); assay: mouse TRPC4 channel inhibitors, dose response, cell-based, HEK293 TRPC4/mu-opioid, Fluo-4 calcium (AID 434942;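 active = primary screen inhibitor hit that blocks the TRPC4 channel at some tested dose, yielding a dose curve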)
[9] = biological target: Short transient receptor potential channel 6 (Mus musculus) (UniProt Q61143); assay: inhibition of mouse TRPC6 channel, confirmation, selectivity assay for TRPC4 inhibitor project, cell-based, HEK293, membrane potential dye, duplicate (AID 434948;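 active = active in primary screen and both duplicates, each dropping signal beyond three positive-control SD with fluorescence still positive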); conditions: HEK293 TRPC6, membrane potential dye fluorescence, at 10 µM, stimulated with maximal-effect acetylcholine; stronger effect = higher value
[10] = biological target: Short transient receptor potential channel 6 (Mus musculus) (UniProt Q61143); assay: activation of mouse TRPC6 channel, confirmation, selectivity assay for TRPC4 activator project, cell-based, HEK293, membrane potential dye, duplicate (AID 434950;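 active = membrane potential signal rise above negative control mean plus 3 SD in both duplicates, also active in the earlier TRPC4 screen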;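 as to activation: 0% = buffer only wells and 100% = acetylcholine maximal-effect wells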); conditions: HEK293 TRPC6, membrane potential fluorescence, at 10 µM; stronger effect = higher value
[11] = biological target: Short transient receptor potential channel 6 (Mus musculus) (UniProt Q61143); assay: TRPC6 potentiation by TRPC4 potentiator hits, confirmation, selectivity assay for TRPC4 potentiator project, HEK293 cells, membrane potential dye, duplicate (AID 434952;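 active = compound raising the membrane signal above positive-control mean plus 3 SD in both repeats, and a primary screen hit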); conditions: HEK293 TRPC6, membrane potential dye fluorescence, at 10 µM, maximal acetylcholine added after compound; stronger effect = higher value
[12] = biological target: Short transient receptor potential channel 4 (Mus musculus) (UniProt Q9QUQ5); assay: calcium flux activators in TRPC4/5HT1a cells, counter-screen for TRPC4 activator project, cell-based, second counter screen, HEK293 TRPC4/5HT1a, Fluo-4 (AID 434977;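 active = calcium signal rise above buffer-control mean plus 5 SD in both duplicates, and also a hit in the primary screen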;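 as to activation: plate controls were assay buffer for no effect and maximal serotonin response for full effect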); conditions: Fluo-4 calcium flux, at 10 µM; stronger effect = higher value
[13] = calcium flux inhibitors in TRPC4/5HT1a cells, confirmation, counter-screen for TRPC4 inhibitor project, cell-based, second counter screen, HEK293 TRPC4/5HT1a, Fluo-4 (AID 434978;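 active = primary screen active whose calcium signal fell more than 3 SD beyond the full-serotonin control mean in both duplicate plates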;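 also: serotonin given first at submaximal then at maximal dose after compound preincubation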); conditions: Fluo-4 calcium flux, at 10 µM, serotonin added to trigger calcium flux; stronger effect = higher value
[14] = tested on: TRPC4 (mouse), co-expressed with 5HT1a in HEK293; assay: calcium flux potentiators in TRPC4/5HT1a cells, confirmation, counter-screen for TRPC4 potentiator project, cell-based, second counter screen, HEK293 TRPC4/5HT1a, Fluo-4 (AID 434979;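 active = signal rise over 3 SD above mean of control wells given weak agonist, in both repeats and first screen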); conditions: Fluo-4 calcium flux, at 10 µM, serotonin added at its EC20 dose; stronger effect = higher value
[15] = calcium flux activation in mu-opioid HEK293 cells, confirmation, counter-screen for TRPC4 activator project, cell-based, HEK293 mu-opioid receptor line (AID 449723;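 active = hit in primary screen, with calcium signal over 5 SD above buffer well mean in both duplicates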;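 also: counter screen cells carry the mu-opioid receptor alone and lack TRPC4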); conditions: Fluo-4 calcium fluorescence, at 10 µM; stronger effect = higher value
[16] = calcium flux enhancement in mu-opioid HEK293 cells, confirmation, counter-screen for TRPC4 allosteric potentiator project, cell-based, HEK293 mu-opioid receptor line (AID 449724;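 active = calcium signal rise more than 3 SD above the low-dose agonist control mean, in both duplicate plates and the primary screen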;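 also: HEK293 cells carrying mu-opioid receptor only with no TRPC4 channel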); conditions: Fluo-4 calcium flux, at 10 µM, compound added before EC20 DAMGO stimulus; stronger effect = higher value

Short transient receptor potential channel 4 (Mus musculus), sequence (Q9QUQ5 whole entry, looked up): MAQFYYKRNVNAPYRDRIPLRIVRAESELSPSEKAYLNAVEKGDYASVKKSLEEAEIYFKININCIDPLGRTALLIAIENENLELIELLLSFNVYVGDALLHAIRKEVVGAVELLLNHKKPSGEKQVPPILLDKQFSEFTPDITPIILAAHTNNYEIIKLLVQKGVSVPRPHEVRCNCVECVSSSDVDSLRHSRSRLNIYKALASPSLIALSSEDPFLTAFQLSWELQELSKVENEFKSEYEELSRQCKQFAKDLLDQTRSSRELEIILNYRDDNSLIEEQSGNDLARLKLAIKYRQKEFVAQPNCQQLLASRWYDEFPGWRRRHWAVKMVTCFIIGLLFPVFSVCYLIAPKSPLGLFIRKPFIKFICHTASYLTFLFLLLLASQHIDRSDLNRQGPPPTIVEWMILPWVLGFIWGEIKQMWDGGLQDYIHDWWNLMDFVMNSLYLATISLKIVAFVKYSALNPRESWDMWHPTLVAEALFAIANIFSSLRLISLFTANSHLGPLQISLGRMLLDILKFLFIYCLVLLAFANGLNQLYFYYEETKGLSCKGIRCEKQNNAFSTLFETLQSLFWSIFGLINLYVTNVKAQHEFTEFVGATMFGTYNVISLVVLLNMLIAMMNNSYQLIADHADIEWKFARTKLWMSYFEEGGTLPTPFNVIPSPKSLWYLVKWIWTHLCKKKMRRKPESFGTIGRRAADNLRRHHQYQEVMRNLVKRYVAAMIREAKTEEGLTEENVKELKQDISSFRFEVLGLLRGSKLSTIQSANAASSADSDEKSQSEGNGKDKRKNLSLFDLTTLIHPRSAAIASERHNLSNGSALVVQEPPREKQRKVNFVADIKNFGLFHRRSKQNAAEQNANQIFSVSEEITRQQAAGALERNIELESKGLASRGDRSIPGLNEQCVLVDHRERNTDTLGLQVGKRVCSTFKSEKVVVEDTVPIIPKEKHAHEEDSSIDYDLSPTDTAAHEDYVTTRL
Short transient receptor potential channel 6 (Mus musculus), sequence (Q61143 whole entry, looked up): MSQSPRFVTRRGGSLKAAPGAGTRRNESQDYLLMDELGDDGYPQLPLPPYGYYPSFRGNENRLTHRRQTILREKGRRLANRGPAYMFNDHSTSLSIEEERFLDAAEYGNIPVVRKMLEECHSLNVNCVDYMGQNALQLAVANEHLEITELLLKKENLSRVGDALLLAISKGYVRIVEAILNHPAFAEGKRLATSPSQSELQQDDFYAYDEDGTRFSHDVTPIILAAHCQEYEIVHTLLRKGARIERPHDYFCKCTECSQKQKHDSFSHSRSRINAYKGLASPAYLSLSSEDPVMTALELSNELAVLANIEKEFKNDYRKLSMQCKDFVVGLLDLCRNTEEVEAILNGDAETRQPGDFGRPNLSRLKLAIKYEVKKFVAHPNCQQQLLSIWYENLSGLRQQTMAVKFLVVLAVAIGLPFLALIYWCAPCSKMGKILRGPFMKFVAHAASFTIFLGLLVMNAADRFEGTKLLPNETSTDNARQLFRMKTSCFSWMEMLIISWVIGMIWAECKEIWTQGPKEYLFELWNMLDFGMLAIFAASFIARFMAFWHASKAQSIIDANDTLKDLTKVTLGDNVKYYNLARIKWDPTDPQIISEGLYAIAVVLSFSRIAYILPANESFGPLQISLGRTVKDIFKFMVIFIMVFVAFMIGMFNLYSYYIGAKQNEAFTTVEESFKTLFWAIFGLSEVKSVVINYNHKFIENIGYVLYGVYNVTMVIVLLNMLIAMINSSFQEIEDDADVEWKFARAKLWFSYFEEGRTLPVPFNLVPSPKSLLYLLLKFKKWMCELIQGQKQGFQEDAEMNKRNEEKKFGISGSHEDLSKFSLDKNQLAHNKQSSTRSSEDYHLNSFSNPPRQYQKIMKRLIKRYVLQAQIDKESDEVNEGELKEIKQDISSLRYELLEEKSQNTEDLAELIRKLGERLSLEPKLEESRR

S=C(NCCc1ccccn1)NC1CCCCC1
inactive: outcome [2] | outcome [3] | outcome [4] | outcome [5] | outcome [6] | outcome [7] | outcome [8] | outcome [9] | outcome [11] | outcome [13] | outcome [14] | outcome [15] | outcome [16]
active: activation [1] 97% | activation [10] 24.5% | activation [12] 28.1%

O=C(N/N=C/c1ccco1)C1COc2ccccc2O1 (stereo not given)
active: activation [1] 80% | activation [12] 27.3%
inactive: outcome [2] | outcome [3] | outcome [4] | outcome [5] | outcome [6] | outcome [7] | outcome [8] | outcome [9] | outcome [10] | outcome [11] | outcome [13] | outcome [14] | outcome [15] | outcome [16]

O=C(NC1CCCN(Cc2ccc(Cl)cc2)C1)C1CCC1 (stereo not given)
active: activation [1] 120% | activation [2] 58% | activation [10] 47.5% | activation [12] 39.7%
inactive: outcome [3] | outcome [4] | outcome [5] | outcome [6] | outcome [7] | outcome [8] | outcome [9] | outcome [11] | outcome [13] | outcome [14] | outcome [15] | outcome [16]

CN(C)C(CNC(=O)Cc1ccc([N+](=O)[O-])cc1)c1ccccc1 (stereo not given)
active: activation [1] 161% | activation [2] 124%
inactive: outcome [3] | outcome [4] | outcome [5] | outcome [6] | outcome [7] | outcome [8] | outcome [9] | outcome [10] | outcome [11] | outcome [12] | outcome [13] | outcome [14] | outcome [15] | outcome [16]

CNCCOc1ccc(Cl)c(Cl)c1
inactive: outcome [5] | outcome [6] | outcome [7] | outcome [8] | outcome [9] | outcome [11] | outcome [13] | outcome [15] | outcome [16]
active: activation [1] 81% | activation [2] 54% | potentiation [3] 44% | potentiation [4] 23% | activation [10] 39.5% | activation [12] 24.9% | potentiation [14] 24%

COc1cccc(CN2CCNC(=O)C2CC(=O)N(C)CCc2ccccn2)c1OC (stereo not given)
inactive: outcome [2] | outcome [3] | outcome [4] | outcome [5] | outcome [6] | outcome [7] | outcome [8] | outcome [9] | outcome [10] | outcome [11] | outcome [13] | outcome [14] | outcome [15] | outcome [16]
active: activation [1] 138% | activation [12] 52.1%

O=C(NC(=S)NNC(=O)c1ccccc1[N+](=O)[O-])c1ccc(Br)cc1
active: activation [1] 141% | activation [10] 29% | activation [15] 15.6%
inactive: outcome [2] | outcome [3] | outcome [4] | outcome [5] | outcome [6] | outcome [7] | outcome [8] | outcome [9] | outcome [11] | outcome [12] | outcome [13] | outcome [14] | outcome [16]

Cn1c(=O)c2c(nc(CN3CCc4ccccc4C3)n2Cc2ccccc2F)n(C)c1=O
inactive: outcome [2] | outcome [3] | outcome [4] | outcome [5] | outcome [6] | outcome [7] | outcome [8] | outcome [9] | outcome [10] | outcome [11] | outcome [12] | outcome [13] | outcome [14] | outcome [15] | outcome [16]
active: activation [1] 221%

Cc1ccccc1N1CC(O)(c2ccccc2)[N+]2=C1SCC2 (stereo not given)
active: activation [1] 73% | activation [10] 39%
inactive: outcome [2] | outcome [3] | outcome [4] | outcome [5] | outcome [6] | outcome [7] | outcome [8] | outcome [9] | outcome [11] | outcome [12] | outcome [13] | outcome [14] | outcome [15] | outcome [16]

CCCCN(CC)CCCNC(=O)c1csc2c1CCCCC2
inactive: outcome [2] | outcome [3] | outcome [4] | outcome [5] | outcome [6] | outcome [7] | outcome [8] | outcome [9] | outcome [11] | outcome [13] | outcome [14] | outcome [15] | outcome [16]
active: activation [1] 211% | activation [10] 66.5% | activation [12] 78.6%

CC(=O)c1c(C)nn(CC(=O)NC2CCCN(Cc3ccc(CC(C)C)cc3)C2)c1C (stereo not given)
active: activation [1] 122% | activation [10] 34.5% | activation [12] 50.2%
inactive: outcome [2] | outcome [3] | outcome [4] | outcome [5] | outcome [6] | outcome [7] | outcome [8] | outcome [9] | outcome [11] | outcome [13] | outcome [14] | outcome [15] | outcome [16]

CCCN(CCC)CCCNC(=O)c1ccc2c(Cl)c3c(nc2c1)CCC3
inactive: outcome [3] | outcome [4] | outcome [5] | outcome [6] | outcome [7] | outcome [8] | outcome [9] | outcome [11] | outcome [13] | outcome [14] | outcome [15] | outcome [16]
active: activation [1] 90% | activation [2] 89% | activation [10] 27% | activation [12] 105%

CCn1c(=O)c(C(=O)NNC(=O)c2ccccc2F)c(O)c2ccccc21
inactive: outcome [2] | outcome [3] | outcome [4] | outcome [5] | outcome [6] | outcome [7] | outcome [8] | outcome [9] | outcome [10] | outcome [11] | outcome [13] | outcome [14] | outcome [16]
active: activation [1] 126% | activation [12] 111% | activation [15] 34%

Cc1ccc(-c2nn(-c3cccc(F)c3)cc2CNCc2cccnc2)o1
active: activation [1] 100%
inactive: outcome [2] | outcome [3] | outcome [4] | outcome [5] | outcome [6] | outcome [7] | outcome [8] | outcome [9] | outcome [10] | outcome [11] | outcome [12] | outcome [13] | outcome [14] | outcome [15] | outcome [16]

O=C(CC1C(=O)NCCN1Cc1ccccc1C(F)(F)F)NCCc1ccccn1 (stereo not given)
inactive: outcome [2] | outcome [3] | outcome [4] | outcome [5] | outcome [6] | outcome [7] | outcome [8] | outcome [9] | outcome [10] | outcome [11] | outcome [13] | outcome [14] | outcome [15] | outcome [16]
active: activation [1] 106% | activation [12] 26.7%
